According to PubChem BioAssay AID631 (The Scripps Research Institute Molecular Screening Center, 2007):
The whole screen tested about 200,000 compounds, of which about 810 (0.41%) were called active. The full list was thinned out, with actives kept by preference. A number with no mark means an inactive call. Cut-off read from the data, not from the text of the source: active = activation above about 19%; inactive = the rest.

target: Peroxisome proliferator-activated receptor gamma (Homo sapiens) (UniProt P37231); assay: enhancers of SRC-1 binding to PPARgamma – biochemical, primary screen (AID 631); settings: PPARgamma-SRC-1 coactivator recruitment biochemical assay; at 8 µM; hits give high values;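 note: 0% = DMSO and 100% = reference agonist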
Sequence (P37231 whole entry, looked up): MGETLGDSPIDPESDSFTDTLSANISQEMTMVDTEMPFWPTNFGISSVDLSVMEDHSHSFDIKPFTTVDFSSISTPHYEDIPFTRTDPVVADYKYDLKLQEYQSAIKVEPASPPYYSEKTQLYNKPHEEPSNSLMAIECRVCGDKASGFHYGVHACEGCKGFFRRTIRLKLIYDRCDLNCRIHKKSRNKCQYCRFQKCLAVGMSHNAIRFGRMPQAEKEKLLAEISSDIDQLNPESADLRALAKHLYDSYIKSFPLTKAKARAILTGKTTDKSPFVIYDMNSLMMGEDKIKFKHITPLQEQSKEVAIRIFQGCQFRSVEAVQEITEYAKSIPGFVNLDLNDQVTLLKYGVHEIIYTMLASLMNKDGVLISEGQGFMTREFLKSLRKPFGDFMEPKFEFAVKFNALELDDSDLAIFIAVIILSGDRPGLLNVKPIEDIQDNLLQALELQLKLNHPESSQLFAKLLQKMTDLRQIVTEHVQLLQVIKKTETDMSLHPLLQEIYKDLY

| Structure (SMILES) | activation |
| --- | --- |
| COC(=O)c1[nH]c2ccccc2c1NC(=O)CN1CCCc2ccccc21 | 0.3% |
| O=C(O)Cc1sc(-c2ccccc2)nc1-c1cccs1 | 28.9% (active) |
| CC1(C)C(C=C(Cl)Cl)C1C(=O)N(Cc1ccc(Cl)cc1)C1CCS(=O)(=O)C1 (stereo not drawn) | 1.5% |
| CCOC(=O)C1CCN(C(=O)CSc2cc(=O)n(C)c3ccccc23)CC1 | 49.8% (active) |
| CCN1CC(CN(C)Cc2nc(-c3ccc(Cl)cc3)no2)CC1=O (stereo not drawn) | -3.9% |
| Cc1n[nH]c(=S)n1/N=C/c1ccc(Br)o1 | 7.5% |
| CN(C)c1ccc(N/C=C/C(=O)C(F)(F)F)cc1 | 31.5% (active) |
| Cc1cccc2nc(CSc3nc4[nH]ncc4c(=O)n3-c3cccc(Cl)c3)cc(=O)n12 | 3.8% |
| O=C(NCCCN1CCN(c2ccc(F)cc2)CC1)Nc1ccc([N+](=O)[O-])cc1 | 11.9% |
| COc1cc(OC)c(C2=NOC(C(=O)Nc3c(C)n(C)n(-c4ccccc4)c3=O)C2)cc1Cl (stereo not drawn) | 3.3% |
| Cc1ccc(-c2nc(C)sc2CC(=O)O)cc1 | -2% |
| Cc1c(Cc2ccccc2)c(=O)oc2cc(OCC(N)=O)ccc12 | -0.5% |
| COc1ccccc1C1/C(=C(/O)c2ccc(OC(C)C)cc2)C(=O)C(=O)N1c1cc(C)on1 (stereo not drawn) | 16.5% |
| O=C(Oc1ccc([N+](=O)[O-])cc1)c1ccc(Cl)c(S(=O)(=O)N2CCCCC2)c1 | -9.6% |
| CC1=C(C(=O)N(C)C)C(c2ccccc2OC(F)F)NC(=O)N1 (stereo not drawn) | 6.7% |
| O=C1CN(C(=O)COC(=O)c2cnc(Cl)c(Cl)c2)c2ccccc2N1 | 8.3% |
| S=C(NN=C1CCN(Cc2ccccc2)CC1)NC1CCCCC1 | -1.7% |
| O=c1c2sccc2nc(SCc2cc(=O)n3ccccc3n2)n1-c1ccc(Br)cc1 | 3% |
| O=C(O)/C=C\C(=O)Nc1ccc(OCc2ccccc2)cc1 | 5.5% |
| O=c1cc(O)c(-c2cccc(C(F)(F)F)c2)c(Cl)[nH]1 | 8% |
| CC(C)NC(=O)NC(=O)CSc1nnc(-c2ccccc2F)n1N | 1.8% |
| CCOc1ccc(CCNC(=O)CSc2cc(=O)n(C)c3ccc(Cl)cc23)cc1OCC | 12% |
| Cc1cn(C)c(=O)n(C)c1=O | 3.8% |
| CCCNC(=O)c1c(Cl)cnn1-c1ccc(C)cc1 | -0.9% |
| COc1cccc(NC(=S)NCc2ccccn2)c1 | 2.4% |
| CCOC(=O)c1ccccc1C(=O)N1CCOCCOCCOCC1 | -0.2% |

| Structure (SMILES) | activation |
| --- | --- |
| COC(=O)NNC1=CC(=O)CC(C)(C)C1 | 5.4% |
| Cc1ccc(C(=O)NCC(=O)O)cc1S(=O)(=O)N1CCCCC1 | 2.2% |
| O=C(Nn1cnc2ccccc2c1=O)c1ccccc1 | 12.8% |
| Cc1ccc(NC(=O)CC2C(=O)N(Cc3ccccc3)C(=S)N2NC(=O)c2cccc(F)c2)c(C)c1 (stereo not drawn) | -0.5% |
| COc1ccccc1CCNC(=O)CSc1nnc2ccc(-c3cccnc3)nn12 | 4.1% |
| COc1ccc(-c2nnco2)cc1OC | -4% |
| CC(=O)c1cccc(CN2CCC(CO)(Cc3ccccc3)CC2)c1 | 0% |
| CCN1CCN(c2cc3nc(C)n(Cc4ccccc4)c(=O)c3cc2NC(=O)c2ccccc2F)CC1 | 3.9% |
| CC(=O)Nc1ccccc1OC(C)C(=O)N1CCC(C)CC1 (stereo not drawn) | 3.2% |
| CCOc1ccc(N=Cc2c(O)n(-c3cccc(C)n3)c(=O)c3ccccc23)cc1 | 1.1% |
| Cc1ccc(Cc2cnc(NC(=O)/C(C#N)=C/c3ccc(-c4cccc([N+](=O)[O-])c4)o3)s2)cc1 | 2.6% |
| CCOc1ccc(S(=O)(=O)Nc2ccncc2)c(C)c1C | 7.6% |
| CC(=O)Oc1ccc2c(C)c(CC(C)O)c(=O)oc2c1 (stereo not drawn) | -0.8% |
| N#Cc1c(C(F)(F)F)cc(-c2ccc(Cl)cc2)nc1SCC(=O)O | 3.2% |
| Cc1ccc(-c2ccc(/C=C(\C#N)C(N)=S)o2)c([N+](=O)[O-])c1 | 22.9% (active) |
| CSc1c(SCc2ccccc2)cnn(Cc2ccccc2)c1=O | 24% (active) |
| O=C(CSCc1ccc(Cl)cc1)N1CCCCC1 | 2% |
| COc1ccc2c(Cl)c(C(=O)NCc3ccco3)sc2c1 | -0.6% |
| CC1CN(CCCOc2ccccc2-c2ccccc2)CC(C)O1 (stereo not drawn) | 6.7% |
| C=CCn1c(-c2sc(-c3ccccc3)nc2C)n[nH]c1=S | 0.8% |
| Cc1cccc(-c2ncc(CN3CCC(CO)(CCCc4ccccc4)CC3)cn2)c1 | 5.8% |
| CCSc1nc(-c2ccc(OC)cc2)cc(-c2ccc(OC)cc2)c1C#N | -1.5% |
| NC(=O)CSc1oc(-c2cccs2)nc1S(=O)(=O)c1ccccc1 | 20.3% (active) |
| COc1ccc(/C(O)=C2/C(=O)C(=O)N(c3nc(C)c(C)s3)C2c2ccco2)cc1 (stereo not drawn) | 22.1% (active) |
| Nc1nc(SCC(=O)NCCN2CCOCC2)nc2sc3c(c12)CCC3 | 6% |
| CCOC(=O)CC(=O)CSc1nc(-c2ccccc2)cc(-c2ccc(Cl)cc2)c1C#N | 22.2% (active) |

| Structure (SMILES) | activation |
| --- | --- |
| Cc1nc(SCc2ccc(F)cc2)c([N+](=O)[O-])[nH]1 | 5.8% |
| Cc1cccc2cc(C#N)c(N3CCCC3)nc12 | 7.6% |
| COC(=O)c1[nH]c2ccccc2c1NS(=O)(=O)c1ccc(OC)cc1OC | 6.1% |
| Cc1cc(C)cc(C(=O)N(CCc2ccccc2)C2=CC3CCC(C2)N3C)c1 (stereo not drawn) | -4.8% |
| CSc1nc2nc(-c3cccc(C(F)(F)F)c3)ccn2n1 | 3.3% |
| Cc1cc(C(F)(F)F)n2ncc(-c3ccccc3)c2n1 | -0.8% |
| Cc1ccc(C(=O)Cc2nnc(C)s2)cc1 | -2.5% |
| O=C(O)c1ccn(COc2ccc(Br)cc2)n1 | 7.4% |
| O=C(NNc1cc(Cl)ccc1Cl)c1cccnc1Cl | 5% |
| COC(=O)CSc1nccc(-c2cccs2)n1 | 4.8% |
| CCOC(=O)C1CCN(C(=O)Cn2cc(C#N)c3ccccc32)CC1 | -2.2% |
| COc1ccc(CCN=C2SCC(=O)N2Cc2ccccc2)cc1OC | -0.6% |
| COc1ccc(/C(O)=C2\C(=O)C(=O)N(Cc3ccco3)C2c2ccc(OC)cc2OC)cc1 (stereo not drawn) | 2% |
| Cc1nn(C)c(C(=O)NNC(=S)NC2CCCCC2)c1Cl | -8.4% |
| Cc1nc2ccccc2cc1OCc1ccc(F)cc1 | -0.6% |
| O=C(/C=C/Nc1ccccc1OC(F)(F)F)C(F)(F)F | -4.7% |
| N#C/C(C(=O)N1CCOCC1)=C1/SC(Cc2ccc(F)cc2)C(=O)N1c1ccccc1 (stereo not drawn) | -4.4% |
| Cc1ccc(C(=O)CNc2ccc(F)cc2)cc1 | -3.3% |
| CCN(CC)CCCNC(=O)CCc1ccccc1 | 3.3% |
| Cc1cccc(C)c1NC(=O)C1(C)c2cccc[n+]2CC(=O)N1Cc1cccs1 (stereo not drawn) | -2.9% |
| COC(=O)c1[nH]c2ccc(Br)cc2c1NC(=O)Oc1ccccc1 | 20.2% (active) |
| O=C(CSc1nc2c(cnn2-c2ccc(F)cc2)c(=O)[nH]1)N1CCCCCC1 | 1.2% |
| Fc1ccc(COc2cccc(-c3n[nH]c(=S)o3)c2)cc1 | 61.7% (active) |
| Cc1cc(C)c2nc(N3CCCC3)c(C#N)cc2c1 | 3.7% |
| O=C(C1CCN(C2CCN(Cc3cccc4c3OCO4)CC2)CC1)N1CCOCC1 | 1.6% |
| Cn1c(=O)cc(SCC(=O)N2CCN(C(=O)c3ccco3)CC2)c2ccccc21 | 49.4% (active) |
